Results on 40 molecules are retold here after PubChem BioAssay (NCATS).

Records with an inconclusive call do not appear. Active and inactive are the calls of the source. Calls follow the shape of the dose curve; as a rule, active = well fitted cell-killing curve with a large enough effect; inconclusive = small, poorly fitted or top-dose-only effect; inactive = flat fitted curve, though single readings scatter.
% is scaled to controls: 0 for no effect and ±100 for the full control effect.

The assay is described as follows: qHTS of pediatric cancer cell lines to identify multiple opportunities for drug repurposing: Primary screen for control Hh wild type fibroblast cells (AID 1347106).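 Also: a drop in luminescence marks cytotoxicity and a rise apparent proliferation; nearly all actives have a fitted effect of over 55% in size.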 Particulars: Hh wild-type fibroblast viability, CellTiter-Glo luminescence, 48 h; series mostly up to 46 µM. The text has this: Drug repurposing or repositioning has been offered as a strategy for drug development in oncology programs. This approach has special potential for childhood cancers and other rare or orphan diseases, where the expected return on new drug development has been a disincentive to pharmaceuticals.
In this project we exploit the poly-pharmacology of drugs to discover new indications via phenotypic screening of a panel of 19 well-characterized cell lines derived from solid tumors seen in children and adolescents. The goal is to identify approved drugs with previously unrecognized anticancer properties that has the potential to reveal new mechanisms and biological processes involved in carcinogenesis or drug resistance. We employed a titration-based paradigm (quantitative high-throughput screening or qHTS), where all compounds were tested at multiple concentrations for their effect on cell viability. Concentration-response curves (CRCs) were derived directly from the primary screen, and both potency and efficacy values were used to identify compounds with robust bioactivity profiles. We screened the NIH Chemical Genomics Center (NCGC) Pharmaceutical Collection (NPC) and Mechanism Interrogation Plate (MIPE) small molecule collections of approved and investigational compounds against these cell lines; and measured metabolically active cells after 48 hours of compound treatment as a proxy for cell viability.
Assay Submitter: Nathalia J. Martinez, National Center for Advancing Translational Sciences, National Institutes of Health, Rockville, MD, USA; email: natalia.martinez@nih.gov
[1] Shen, M et al. Quantitative high-throughput phenotypic screening of pediatric cancer cell lines identifies multiple opportunities for drug repurposing. Oncotarget 2017 Dec 19;9(4):4758-4772. PMID 29435139.
The cells were obtained from University of North Carolina (UNC), Pediatric Preclinical Testing Program (PPT), and Coriell Institute (CI).
qHTS cell viability assay:
Cells were assayed in growth media at a density of 500-1,000 cells/well. Five microliters of cells were dispensed into 1,536-well, white, solid-bottom, TC-treated plates (Greiner Bio One) using a multidrop dispenser and incubated at 37 degrees C, 5% CO2, under a humidified atmosphere for 5 hours. Twenty-three nanoliters of compounds and controls (neutral control DMSO or positive control bortezomib at final concentration of 2.3 µM) were subsequently transferred by Kalypsys pintool. For primary screens, the MIPE collection was tested at 11-point dilutions (final concentrations range from 0.78 nM to 46 µM) and the NPC collection at 8-point dilutions (final concentrations range from 0.59 nM to 46 µM). Compounds tested in follow-up screens were assayed at 11-point dilutions. Cells were incubated for 48 hours, followed by addition of 3 µL of CellTiter-Glo (Promega). After a 15 min incubation at room temperature, samples were analyzed for luminescence intensity using a ViewLux High-throughput CCD imager equipped with clear filters.
(In qHTS, concentration-response curves come from the screen itself.)
In the case of `C[N+](C)(C)CCCCCCCCCC[N+](C)(C)C`, the molecule was classed as inactive.
Turning to `CCCCNC(=O)NS(=O)(=O)c1ccc(C)cc1`, the molecule was called inactive.
As for `NCCCNCCSP(=O)(O)O`, the activity change, negative = cytotoxic was 2.73% [at 9.22 µM] (inactive).
Consider `CC(C)(Oc1ccc(CCNC(=O)c2ccc(Cl)cc2)cc1)C(=O)O`, for which the call was inactive.
Turning to `COC(=O)C1=C(C)NC(C)=C(C(=O)OCCN(C)Cc2ccccc2)C1c1cccc([N+](=O)[O-])c1` (stereo not given), the result was inactive.
On the same count and under the same terms, as for `CCC(=O)c1ccc2c(c1)N(CCCN(C)C)c1ccccc1S2`, the entry is “inactive”.
For `Cc1ccc(S(=O)(=O)NC(=O)NN2CCCCCC2)cc1`, the outcome was inactive.
Consider `CN(C)CCCN1c2ccccc2Sc2ccccc21`, for which the call was inactive.
As to `CCc1cccc(N(C)C(N)=Nc2cccc3ccccc23)c1`, the result was inactive.
On the same count and under the same terms, to `CN(C)CCCN1c2ccccc2Sc2ccc(C(F)(F)F)cc21` belongs “inactive”; to `CCCOc1ccccc1-c1nc2n[nH]nc2c(=O)[nH]1`, “inactive”; to `C[C@]12CCC(=O)C=C1CC[C@@H]1[C@@H]2C(=O)C[C@@]2(C)[C@H]1CC[C@]2(O)C(=O)CO`, “inactive”.
`CCN(CC)CC(=O)Nc1c(C)cccc1C`: the outcome was inactive.
Still for that read-out and setting: as for `COc1cc(Cc2cnc(N)nc2N)cc(OC)c1OC`, the entry is “inactive”; as for `OCCN1CCN(CCCN2c3ccccc3C=Cc3ccccc32)CC1`, “inactive”; as for `O=c1[nH]c(=O)n([C@H]2C[C@H](O)[C@@H](CO)O2)cc1Br`, “inactive”.
For `CCc1c(C)[nH]c2c1C(=O)C(CN1CCOCC1)CC2` (stereo not given), the molecule was classed as inactive.
Regarding `N[C@@H](COP(=O)(O)O)C(=O)O`, the molecule was called inactive.
Regarding `O=C(CCNNC(=O)c1ccncc1)NCc1ccccc1`, the call was inactive.
For the molecule `C(=C\c1ccccc1)/CN1CCN(C(c2ccccc2)c2ccccc2)CC1`, the molecule was classed as inactive.
As for `O=C1CC2(CCCC2)CC(=O)N1CCCCN1CCN(c2ncccn2)CC1`, the result was inactive.
Turning to `C[C@]12C=CC(=O)C=C1CC[C@H]1[C@@H]3C[C@@H](O)[C@](O)(C(=O)CO)[C@@]3(C)C[C@H](O)[C@@]12F`, the outcome was inactive.
The same measure, in the same setting: to `FC(F)(F)c1ccccc1-n1ccnc1` belongs “inactive”; to `CN=C(NC#N)NCCSCc1nc[nH]c1C`, “inactive”; to `CC1=C(C)C(=O)C(CCCCC#CCCCC#CCO)=C(C)C1=O`, “inactive”.
Turning to `CN(C)CCOC(=O)COc1ccc(Cl)cc1`, the outcome was inactive.
For `Cc1ccc(/C(=C\CN2CCCC2)c2ccccn2)cc1`, the call was inactive.
The same measure, in the same setting: as for `CC1=NS(=O)(=O)c2cc(Cl)ccc2N1`, the entry is “inactive”; as for `CC(=O)Nc1nnc(S(N)(=O)=O)s1`, “inactive”; as for `CC(C)(C)NCC(O)c1cc(O)cc(O)c1` (stereo not given), “inactive”.
For `C[C@@H](O)[C@H]1C(=O)N2C(C(=O)O)=C(SCCN=CN)C[C@H]12`, the molecule was called inactive.
Consider `O=C(O)CN(CCOCCOCCN(CC(=O)O)CC(=O)O)CC(=O)O`, for which the activity change, negative = cytotoxic was 5.93% [at 0.597 µM] (inactive).
For `CCN1CCC[C@H]1CNC(=O)c1c(O)c(Cl)cc(Cl)c1OC`, the call was inactive.
The same measure, in the same setting: to `CCN1CCc2nc(N)oc2CC1` belongs “inactive”.
`c1ccc2c(c1)CCCC2C1=NCCN1` (stereo not given): the outcome was inactive.
Turning to `CCCCCCCC/C=C\CCCCCCCC(=O)NCc1ccc(O)c(OC)c1`, the call was inactive.
Same read-out and setting: as for `CCN(CC)CCOCCOC(=O)C1(c2ccccc2)CCCC1`, the entry is “inactive”; as for `CCOC(=O)c1cnc2c(cnn2CC)c1NN=C(C)C`, “inactive”; as for `O=C1NCN(c2ccccc2)C12CCN(CCCC(c1ccc(F)cc1)c1ccc(F)cc1)CC2`, “inactive”.
On the same count and under the same terms, as for `COC(=O)[C@H]1[C@H]2C[C@@H]3c4[nH]c5cc(OC)ccc5c4CCN3C[C@H]2C[C@@H](OC(=O)c2cc(OC)c(OC)c(OC)c2)[C@@H]1OC`, the entry is “inactive”.
